High-throughput results: PubChem BioAssay, The Scripps Research Institute Molecular Screening Center
DAX1 inh-1: inhibitors of human orphan nuclear receptor DAX1 (NR0B1); 0.99% of 340,000 active; P51843; inhibition, % at 6.75 µM; HEK293 Gal4-DAX1 luciferase reporter, luminescence;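 active = inhibition above the mean over all tested compounds plus 3 SD, cut at about 4.2% in these data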;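 also: 0% = DAX1-transfected cells with DMSO and 100% = empty-vector control cells with DMSO; inhibition shows as a rise in luminescence from relieved DAX1 repression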
hgDAF12 agonist: activates the H. glycines DAF-12 receptor ligand-binding domain; HEK293 GAL4-hgDAF12 UAS-luciferase reporter, agonist luminescence; normalized to butyrate control; activation, % at 6.8 µM; 1.8% of 370,000 active; AID 687014;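 active = activation above a cutoff set at the mean of all screened compounds plus 3 SD, cut at about 10% in these data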;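 also: 0% = DMSO wells and 100% = sodium butyrate wells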
DAX1 inh-2: inhibitors of DAX1 repression of SF-1 activated StAR promoter | HEK293T StAR-luciferase reporter, SF-1/DAX-1 repression relief | inhibition, % at 6.8 µM | 1.1% of 370,000 active | AID 652010;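 active = inhibition above the mean over all tested compounds plus 3 SD, cut at about 3.6% in these data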;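 also: 0% = DAX-1 cells with DMSO and 100% = cells lacking DAX-1 with DMSO; higher inhibition means more luminescence from relief of DAX-1 repression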
hcDAF-12 act: H. contortus DAF-12 activation, primary screen | HEK293 hcDAF-12 lit1-tk-luc reporter, luminescence; 0% DMSO, 100% Δ7-dafachronic acid | 1.4% of 370,000 active | activation, % at 6.8 µM;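 active = activation above the mean of all tested compounds plus 3 SD, cut at about 5.5% in these data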;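 also: 100% = response to 3 µM Δ7-dafachronic acid high control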
ssDAF12 agonist: activators of S. stercoralis DAF-12 nuclear receptor; activation, % at 6.8 µM; 1% of 370,000 active; HEK293 ssDAF-12/GRIP1 lit1-tk-luc reporter, luminescence; % of 3 µM dafachronic acid response;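 active = activation above the mean over all tested compounds plus 3 SD, cut at about 0.9% in these data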;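 also: 0% = DMSO-only wells and 100% = 3 µM delta7-dafachronic acid wells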
AHR act: activates the human aryl hydrocarbon receptor; P35869; AHR-responsive luciferase reporter cells, luminescence; activation, % at 5 µM; 2.5% of 320,000 active; in the data active = activation above about 47%;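 also: 0% = vehicle wells and 100% = reference agonist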
AHR act confirm: confirmation of human aryl hydrocarbon receptor activators. shares compounds with AHR act. human cells, AHR-responsive luciferase reporter, luminescence. activation, % at 9 µM. 87% of 2,300 active. AID 2845; in the data active = activation above about 49%;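 also: HepG2 hepatoma cells carrying a DRE-driven firefly luciferase reporter; 0% = vehicle wells and 100% = reference agonist wells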
PXR act counter: activates human PXR in AHR activator counter-screen | AID 434939 | activation, % at 11.6 µM | cell-based PXR reporter, luciferase luminescence | 88% of 2,300 active | shares compounds with AHR act; in the data active = activation above about 11%;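 also: human hepatoma DPX-2 cells expressing full-length human PXR; 0% = DMSO and 100% = reference agonist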
Active calls of the source: *; . = not tested or not shown. Compounds with a hit are over-represented: about 5.7% of the library has one in this group of screens.

SMILES	DAX1 inh-1	hgDAF12 agonist	DAX1 inh-2	hcDAF-12 act	ssDAF12 agonist	AHR act	AHR act confirm	PXR act counter
C/C(=N\NC(=S)NC(C)C)c1ccco1	0	1	0	1	-2	3	.	.
Cc1ccc(C(=O)N/N=C\c2sccc2C)cn1	0	1	1	0	-1	9	.	.
ClC1(Cl)CC1CSc1nnc(-c2ccncc2)o1 (centres undefined)	2	3	1	0	-1	0	.	.
CCC(=O)Nc1cc(-c2nc3ncccc3o2)ccc1Cl	1	2	-1	0	0	110*	97*	16*
CCn1c(=O)c([N+](=O)[O-])c(NCCCn2ccnc2)c2ccccc21	2	0	0	1	-2	101*	93*	52*
COc1ccccc1NC(=O)c1ccc(C(=O)Nc2ccccc2OC)nc1	1	0	0	0	-1	84*	103*	.
Cc1cc(Cl)c(S(=O)(=O)N2CCSCC2)cc1OCC(N)=O	0	-4	-1	-1	-1	-1	.	.
CCc1ccc(S(=O)(=O)Nc2ccc(-c3nc4cccnc4s3)cc2)s1	2	5	2	-1	-1	88*	82*	20*
CS(=O)(=O)N(CC(=O)Nc1ccccc1F)C1CCCCC1	2	2	0	-1	-1	3	.	.
O=C1CC(c2ccccc2)CC(O)=C1C=Nc1ccc(O)cc1 (centres undefined)	2	-3	-1	-1	-2	83*	67*	14*
COC(=O)c1ccccc1NC(=O)NCCc1ccccc1OC	2	5	0	4	0	88*	110*	32*
Oc1c(C=NCc2ccc(F)cc2)[nH]c2ccc(Br)c(Cl)c12	.	0	-1	0	-1	81*	86*	31*
COc1ccc(/C=N\NC(=O)c2ccccc2OC)cc1COc1ccccc1C	-1	-3	-2	0	-1	96*	109*	35*
CC(C)/C=N/Nc1nc(-c2ccc(Br)cc2)cs1	1	2	1	0	-1	141*	16	18*
O=C(CSc1ncn[nH]1)N1N=C2/C(=C/c3ccccc3)CCCC2C1c1ccccc1 (centres undefined)	-2	1	0	1	0	98*	88*	74*
CCOc1cc2nc(-c3ccc(OC)c(OC)c3)nc(N3CCOCC3)c2cc1OC	.	-2	-1	-1	-2	16	.	.
Cn1c(SCC(=O)N=Nc2c(O)[nH]c3ccccc23)nc2ccccc21	.	.	.	.	.	26	.	.
CC(C)(C)NC(=O)NC(=O)COC(=O)c1ccc2c(c1)S(=O)(=O)N=C1CCCCCN12	-1	4	0	0	0	1	.	.
CCOc1ccc2c(c1)sc(=NC(=O)C1CC1)n2C	1	8	2	2	-1	92*	71*	37*
CCOCC(=O)Nc1c(C(=O)Nc2ccc3c(c2)OCO3)oc2ccccc12	1	5	0	-2	0	102*	106*	51*
Cc1cc2n(n1)C(c1ccc3c(c1)OCO3)Nc1ccccc1-2 (centres undefined)	1	2	0	0	-1	96*	91*	42*
Cc1ccc(Nc2nc(NCCCN3CCOCC3)nc(N)c2[N+](=O)[O-])cc1	2	-1	0	-1	-1	10	.	.
COc1ccc(NS(=O)(=O)c2cccc(C(=O)N/N=C(\C)c3cccnc3)c2)cc1	1	-2	0	-1	-1	.	.	.
CNC(=S)Nc1cccc(-c2cnc3ccccc3n2)c1	1	5	1	2	-1	118*	100*	19*
Nc1c(C(=O)c2ccc(Br)cc2)oc2ccccc12	2	10	2	5	0	122*	176*	.
